Assay outcomes: PubChem BioAssay, several laboratories
The list is not random: actives were taken first. Their share in the collection is about 3%.
Rv3671c inh: Rv3671c serine protease inhibitors, primary screen, biochemical, fluorescence polarization, M. tuberculosis H37Rv; inhibition, % at 5.96 µM; hit rate 0.048% among 320,000; in the data active = inhibition above about 38%;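 note: extracellular domain of Rv3671c used as enzyme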
Mtb FBA inh: Mtb FBA enzyme inhibitors, primary screen, biochemical, fluorescence, strain H37Rv; Fructose-bisphosphate aldolase (Mycobacterium tuberculosis (strain ATCC 25618 / H37Rv)), …; purified M. tuberculosis FBA, fluorescence read-out; inhibition, % at 1 µM; hit rate 2.3% among 360,000; AID 588726, 2011; in the data active = inhibition above about 27%
Target sequence (P9WQA3 whole entry, looked up): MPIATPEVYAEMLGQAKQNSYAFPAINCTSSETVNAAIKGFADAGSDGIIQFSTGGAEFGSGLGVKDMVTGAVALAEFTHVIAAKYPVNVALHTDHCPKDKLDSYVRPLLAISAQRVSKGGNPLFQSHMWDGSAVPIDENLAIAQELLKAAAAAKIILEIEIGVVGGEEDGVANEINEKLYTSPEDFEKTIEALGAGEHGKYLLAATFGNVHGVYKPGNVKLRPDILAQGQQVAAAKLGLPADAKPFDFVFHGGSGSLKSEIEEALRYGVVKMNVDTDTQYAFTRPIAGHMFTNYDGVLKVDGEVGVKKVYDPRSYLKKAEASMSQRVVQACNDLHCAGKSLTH
Mtb BioA inh: M. tuberculosis BioA enzyme inhibitors, primary screen, biochemical, plate reader, single point, HTS | purified M. tuberculosis BioA enzyme | 7,8-diaminopelargonic acid synthase BioA (Mycobacterium tuberculosis) | hit rate 0.096% among 360,000 | inhibition, % at 9.99 µM | AID 602481, 2012; in the data active = inhibition above about 40%
FadD28 binding: inhibitors of FadD28 bisubstrate probe binding, primary screen, biochemical, fluorescence polarization, single point; inhibition, % at 12.5 µM; hit rate 0.22% among 360,000; Mycobacterium tuberculosis FadD28 fatty-acid-AMP ligase; in the data active = inhibition above about 8.5%, passing the limit was not always enough
GDH-TPI counter: GDH-TPI coupling enzyme inhibitors, primary screen, artefact control for M. tuberculosis FBA inhibitor project, biochemical, absorbance, full deck. GDH-TPI coupled enzyme counterscreen, NADH absorbance. inhibition, % at 4.8 µM. hit rate 1.2% among 360,000. AID 588335, 2011; in the data active = inhibition above about 30%
Of the large screens only hits and unclear results are named; the others gave an inactive call.

O=S(=O)(Nc1ccc(-c2nc3cccnc3s2)cc1)c1cccs1	Mtb FBA inh active
CCOc1ccc(/C=C(\C)C(=O)c2c(C)cc(C)[nH]c2=O)cc1	GDH-TPI counter 46
COc1ccc(C(=O)Nc2cccc(/C=C(\CCC(=O)O)c3nc4ccccc4s3)c2)cc1	GDH-TPI counter 32
CCCNC(=O)N1C[C@H](C)[C@@H](OC)CN(C)C(=O)c2cc(NC(=O)CCC)ccc2OC[C@@H]1C	none (no result: Rv3671c inh, Mtb FBA inh, FadD28 binding, GDH-TPI counter)
CN1C(=O)c2cc(NC(=O)C3CC3)ccc2OC[C@H]2O[C@H](CC(=O)NCCc3ccncc3)CC[C@@H]21	none (no result: Rv3671c inh, Mtb FBA inh, FadD28 binding, GDH-TPI counter)
CC(=O)Nc1cnc(-c2cc(C)c(O)c(C)c2)cn1	GDH-TPI counter 32.3 (no result: Rv3671c inh)
CN(C)c1ccc(-c2nc3ccccc3n2C)cc1	Mtb FBA inh active
CCCC(=O)Nc1ccc2c(c1)C(=O)N(C)C[C@H](OC)[C@@H](C)CN(CCc1ccccc1)[C@H](C)CO2	none (no result: Rv3671c inh, Mtb FBA inh, FadD28 binding, GDH-TPI counter)
CN1/C(=C\C=C\C2=[N+](C)c3ccc4ccccc4c3C2(C)C)C(C)(C)c2ccccc21	Rv3671c inh 187 (no result: Mtb FBA inh, Mtb BioA inh, FadD28 binding, GDH-TPI counter)
COC(=O)C1=CN(c2ccc(OC)cc2)C=C(C(=O)OC)C1c1cc(OC)c(OC)cc1OC	none
Cc1cc(C(=O)O)ccc1-c1ccc(CO)o1	Mtb FBA inh 161
O=C(O)CCc1ccc(-c2ccccc2)n1Cc1ccco1	none
O=S(=O)(Cc1ccccc1)N1CCCCN2[C@H](CO)[C@@H](c3ccc(-c4ccccc4)cc3)[C@@H]2C1	none (no result: Rv3671c inh, Mtb FBA inh, FadD28 binding, GDH-TPI counter)
Cc1noc(C)c1S(=O)(=O)Nc1ccc2c(c1)C(=O)N([C@H](C)CO)C[C@H](C)[C@H](CN(C)C(=O)Nc1ccccc1)OCCCC[C@@H](C)O2	none (no result: Rv3671c inh, Mtb FBA inh, FadD28 binding, GDH-TPI counter)
CCOC(=O)c1ccc2nc(NC(=O)c3ccco3)sc2c1	GDH-TPI counter 36.5
CCCC#Cc1cnc2c(c1)C(=O)N([C@H](C)CO)C[C@H](C)[C@@H](CN(C)C(=O)C1CCOCC1)O2	none (no result: Rv3671c inh, Mtb FBA inh, FadD28 binding, GDH-TPI counter)
COc1cccc(NC(=O)N[C@H]2C=C[C@@H](CC(=O)N3CCOCC3)O[C@@H]2CO)c1	none (no result: Rv3671c inh, Mtb FBA inh, FadD28 binding, GDH-TPI counter)
C[C@@H]1CN([C@@H](C)CO)C(=O)c2cc(NS(C)(=O)=O)ccc2O[C@@H](C)CCCCO[C@@H]1CN(C)S(=O)(=O)c1cccs1	none (no result: Rv3671c inh, Mtb FBA inh, FadD28 binding, GDH-TPI counter)
COc1cc(Cn2c3ccc(NC(=O)NCc4ccc(F)cc4)cc3c(=O)n2C)ccc1F	Mtb FBA inh 145.7 (no result: Rv3671c inh)
CN(C)CC(=O)Nc1ccc2c(c1)[C@@H]1C[C@H](CC(=O)N3CCN(C)CC3)O[C@@H](CO)[C@@H]1O2	none (no result: Rv3671c inh, Mtb FBA inh, FadD28 binding, GDH-TPI counter)
C/C=C/c1ccc([C@H]2[C@@H](CNS(C)(=O)=O)N(CC3CC3)[C@H]2CO)cc1	none (no result: Rv3671c inh, Mtb FBA inh, FadD28 binding, GDH-TPI counter)
CCCS(=O)(=O)c1c(S(=O)(=O)CCC)c2cc(-c3ccncc3)ccn2c1C(=O)OC	Mtb FBA inh active
CCC(C)NC(=O)c1cc2c(=O)n3ccccc3nc2s1 (stereo unspecified)	Mtb FBA inh active (no result: FadD28 binding)
CN1/C(=C\C=N\NC(=O)c2ccc(O)cc2)C(C)(C)c2ccccc21	GDH-TPI counter 40
COc1cc(OC)cc(-c2c(C#Cc3ccsc3)c3cc(-c4cnc(OC)nc4)ccc3n2C)c1	none
CCOP(=O)(OCC)c1nc(-c2cccc3ccccc23)oc1NCCc1ccc(OC)cc1	Mtb FBA inh 168
Cc1cccc2cc(C#N)c(NCCCNS(=O)(=O)c3ccc(Cl)cc3)nc12	none
COc1cc(/C=C/C(=O)c2c(O)ccc3c(C)cc(=O)oc23)ccc1O	GDH-TPI counter 49.5
O=c1cc(-c2ccc(O)cc2)oc2c(O)c(O)c(O)c(O)c12	GDH-TPI counter 37
O=S(=O)(Nc1ccc(-c2nc3cccnc3s2)cc1)c1ccc(Cl)s1	Mtb FBA inh active, GDH-TPI counter 37.2
COc1cc(/C=C2\SC(=S)N(NC(=O)c3ccc(O)c(OC)c3)C2=O)ccc1O	FadD28 binding 16.3
CC1(C)Cc2c(cnn2-c2ccc(F)cc2)C(NC(=O)c2ccc(=O)oc2)C1 (stereo unspecified)	GDH-TPI counter 40.6
COc1ccc2cc3cc(C(=O)NCCN4CCN(Cc5ccccc5)CC4)oc3nc2c1	Mtb FBA inh active
N=C1c2ccccc2CN1NC(=O)CC12CC3CC(CC(C3)C1)C2	FadD28 binding 21.9 (no result: Mtb BioA inh)
Cc1nc2scc(C)n2c(=O)c1S(=O)(=O)NCCc1ccccc1	none
c1csc(-c2ccnc3ncnn23)c1	Mtb FBA inh 160.2 (no result: Mtb BioA inh)
C[C@@H]1CN([C@H](C)CO)C(=O)Cc2cc(NS(=O)(=O)c3ccc(Cl)cc3)ccc2O[C@H]1CN(C)C	none (no result: Rv3671c inh, Mtb FBA inh, FadD28 binding, GDH-TPI counter)
C[C@@H]1CN([C@H](C)CO)C(=O)c2cc(NS(=O)(=O)c3ccc(F)cc3)ccc2O[C@@H]1CN(C)S(=O)(=O)c1ccc(Cl)cc1	none (no result: Rv3671c inh, Mtb FBA inh, FadD28 binding, GDH-TPI counter)
CCOC(=O)c1cccc(-c2ccc(C=O)o2)c1	none
Nc1ccccc1-c1n[nH]c(=S)s1	Mtb FBA inh 61 (no result: Rv3671c inh, Mtb BioA inh)
